Source: PubChem BioAssay (Broad Institute)
In the library only some 6.8% were active in any assay of this set; here they are far more common.
Pf Dd2 growth: P. falciparum Dd2 growth inhibitors, primary screen, SYBR Green fluorescence, single dose replicates; 72 h; stronger effect = lower value; activity change, % at 10 µM; hit rate 2.3% among 94,000; in the data active means activity change below about -80%; inconclusive means no clear call, values can overlap the other calls
C diff growth: C. difficile growth inhibitors, primary screen, HTS | Clostridium difficile clinical isolate growth, OD600, 24 h; stronger effect = lower value | AID 1259249, 2017 | hit rate 0.25% among 86,000 | growth activity, negative = inhibition, % at 16 µg/mL (by protocol);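 active means mean growth activity at or below -80% and every replicate also at or below -80%; inconclusive means mean at or below -80% but some replicate above -80%; inactive means mean growth activity above -80%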
T cruzi growth-1: T. cruzi intracellular proliferation inhibitors, primary screen, cell-based, beta-gal Tulahuen parasites, NIH3T3 host, luminescence. T. cruzi beta-gal in NIH3T3, GalScreen luminescence, 90 h. inhibition, % at 8.34 µM. hit rate 5.9% among 77,000. AID 624255, 2012;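 active means mean inhibition above about 93%, with at least 55% of replicates each passing it, limit read from the data, passing the limit was not always enough; inconclusive means only one of those two conditions holds; inactive means neither condition holds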
T cruzi growth-2: T. cruzi intracellular proliferation inhibitors, confirmation, cell-based, NIH3T3 host, beta-gal parasite, luminescence, cherry-pick; AID 651739, 2012; inhibition, % at 8.35 µM; hit rate 72% among 5,600; shares compounds with T cruzi growth-1; T. cruzi beta-gal in NIH3T3, GalScreen luminescence, 90 h;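 active means mean replicate inhibition above about 95% and at least 55% of replicates individually reaching it, limit read from the data; inconclusive means only one of the two criteria is met; inactive means neither criterion is met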
T cruzi growth-3: inhibitors of intracellular T. cruzi replication, confirmation, NIH3T3 host cells, beta-gal parasites, cherry-pick, set 2. hit rate 21% among 5,600. T. cruzi beta-gal in NIH3T3, GalScreen luminescence, 90 h. AID 651740, 2012. inhibition, % at 2.09 µM. shares compounds with T cruzi growth-1;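 active means mean inhibition above about 95%, with at least 55% of replicates also reaching it, limit read from the data; inconclusive means meets just one of the two conditions; inactive means meets neither condition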
NIH3T3 tox: cytotoxicity in mouse NIH/3T3 fibroblasts, confirmation, cytotoxicity control for T. cruzi proliferation inhibitor project, cell-based, cherry-pick, single point; AID 651742, 2012; shares compounds with T cruzi growth-1; hit rate 14% among 5,600; NIH/3T3 viability, CellTiter-Glo ATP luminescence, 90 h; cytotoxicity (signal decrease), % at 8.35 µM;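 active means mean signal decrease across replicates above about 35% based on untreated-well scatter, with enough replicates individually passing, limit read from the data; inconclusive means no rule stated though some were filed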
NIH3T3 tox 2: NIH/3T3 fibroblast cytotoxicity, confirmation, cytotoxicity control, cell-based, cherry-pick, single point, set 2. shares compounds with T cruzi growth-1. AID 651744, 2012. hit rate 56% among 5,600. inhibition, % at 24.9 µM. NIH/3T3 viability, CellTiter-Glo ATP luminescence, 90 h;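 active means mean loss of cell viability signal at or above a set limit, and enough replicates individually reaching it; inconclusive means meets only the mean limit or only the replicate share; inactive means meets neither condition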
Each line names hits and unclear results; the compound was inactive in the other large screens (follow-up assays come after a bar, where shown); ! = not active in a repeat.

CCC(=O)N(C)C[C@H]1Oc2cc(C#CC3(O)CCCC3)ccc2S(=O)(=O)N([C@H](C)CO)C[C@@H]1C	none
O=C(C1CC1)N1CC[C@H]2[C@H](CO)Nc3ccc(-c4cccc(F)c4)cc3[C@H]21	T cruzi growth-1 116.5 | T cruzi growth-2 98.9 | T cruzi growth-3 inactive | NIH3T3 tox inactive | NIH3T3 tox 2 inactive
C[C@@H]1CCCCO[C@H](CN(C)C(=O)Nc2ccccc2)[C@H](C)CN([C@H](C)CO)C(=O)c2cc(NC(=O)Nc3ccc(F)cc3)ccc2O1	Pf Dd2 growth -85, T cruzi growth-1 102 (no result: C diff growth) | T cruzi growth-2 104 | T cruzi growth-3 108 | NIH3T3 tox inactive | NIH3T3 tox 2 inactive
COc1ccc(C#Cc2cnc3c(c2)C(=O)N([C@H](C)CO)C[C@H](C)[C@@H](CN(C)C(=O)Nc2cccc(OC)c2)O3)cc1	T cruzi growth-1 110! | T cruzi growth-2 96 | T cruzi growth-3 inactive | NIH3T3 tox inactive | NIH3T3 tox 2 29
Cc1ccc(S(=O)(=O)Nc2ccc3c(c2)C(=O)N([C@@H](C)CO)C[C@H](C)[C@@H](CN(C)Cc2ccc4c(c2)OCO4)OCCCC[C@@H](C)O3)cc1	Pf Dd2 growth -81, T cruzi growth-1 98 | T cruzi growth-2 102 | T cruzi growth-3 inactive | NIH3T3 tox inactive | NIH3T3 tox 2 105
COc1ccccc1C#Cc1ccc2c(c1)O[C@H](CN(C)Cc1ccncc1)[C@@H](C)CN([C@H](C)CO)S2(=O)=O	T cruzi growth-1 122.7 | T cruzi growth-2 96.7 | T cruzi growth-3 101.7 | NIH3T3 tox inactive | NIH3T3 tox 2 71.0
COc1ccc(-c2ccc3c(c2)[C@H]2[C@H](CCN2C(=O)c2ccc4c(c2)OCO4)[C@H](CO)N3C)cc1	none
O=C(c1ccccc1)N1CC[C@H]2[C@H](CO)Nc3ccc(C#Cc4ccccc4F)cc3[C@H]21	none (no result: T cruzi growth-1)
O=C(N[C@H]1CC[C@@H](CC(=O)N2CCc3ccccc3C2)O[C@@H]1CO)C1CCOCC1	none (no result: C diff growth)
OC[C@@H]1[C@@H](c2ccc(C#Cc3ccccc3F)cc2)[C@H]2CN(Cc3cncnc3)CCCCN12	none
COc1cc(CN2CC3(CCN(C(C)=O)CC3)c3c([nH]c4cc(OC)ccc34)[C@H]2CO)cc(OC)c1	none (no result: T cruzi growth-1)
Cc1ccc(-c2ccc3c(c2)O[C@H](CN(C)Cc2ccccn2)[C@@H](C)CN([C@H](C)CO)S3(=O)=O)cc1	none
COc1cccc(C#Cc2ccc3c(c2)[C@H]2[C@H](CCN2S(=O)(=O)c2ccccc2)[C@H](CO)N3)c1	T cruzi growth-1 105 | T cruzi growth-2 108 | T cruzi growth-3 inactive | NIH3T3 tox inactive | NIH3T3 tox 2 inactive
COc1cccc(-c2ccccc2[C@@H]2[C@@H](CO)N(C(=O)Cc3ccccc3)[C@H]2C#N)c1	none (no result: T cruzi growth-1)
CCCC#Cc1ccc2c(c1)O[C@@H](CN(C)Cc1cncnc1)[C@@H](C)CN([C@H](C)CO)S2(=O)=O	none
OC[C@@H]1[C@H](c2ccc(C#Cc3cccnc3)cc2)[C@H]2CN(Cc3ccccc3F)CCCCN12	T cruzi growth-1 114 | T cruzi growth-2 102 | T cruzi growth-3 113 | NIH3T3 tox 50 | NIH3T3 tox 2 104
CC(=O)N(C)C[C@@H]1Oc2cc(C#Cc3cccnc3)ccc2S(=O)(=O)N([C@@H](C)CO)C[C@@H]1C	none
COc1ccc(-c2ccc([C@@H]3[C@@H](CO)N4C(=O)CN(C(=O)c5ccc6c(c5)OCO6)C[C@H]34)cc2)cc1	none (no result: T cruzi growth-1)
COc1ccc(C#Cc2cnc3c(c2)C(=O)N([C@H](C)CO)C[C@@H](C)[C@@H](CN(C)C(=O)Nc2cccc(OC)c2)O3)cc1	T cruzi growth-1 inconclusive | T cruzi growth-2 110 | T cruzi growth-3 inactive | NIH3T3 tox inactive | NIH3T3 tox 2 inactive
OC[C@H]1[C@@H](c2ccc(C#Cc3ccccc3)cc2)[C@@H]2CN(Cc3cncnc3)CCCCN12	none
COc1ccc2c3c([nH]c2c1)[C@H](CO)N(Cc1ccccc1)CC31CN(CC2CC2)C1	none (no result: T cruzi growth-1)
COc1ccc(NC(=O)Nc2ccc3c(c2)C(=O)N([C@H](C)CO)C[C@@H](C)[C@@H](CN(C)S(=O)(=O)c2ccccc2)O3)cc1	none
CC(C)(O)C#Cc1ccc([C@@H]2[C@H]3CN(C(=O)c4cccc(F)c4)CCCCN3[C@H]2CO)cc1	none
C[C@H]1CN([C@@H](C)CO)C(=O)c2cc(N(C)C)ccc2O[C@H]1CN(C)CC1CCCCC1	none
C[C@H](CO)N1C[C@H](C)[C@@H](CN(C)S(C)(=O)=O)Oc2c(NC(=O)CCCCCC(=O)Nc3ccccc3N)cccc2C1=O	none (no result: T cruzi growth-1)
C/C=C/c1ccc([C@H]2[C@@H](CO)N3CCCCN(C(=O)NC4CCCC4)C[C@H]23)cc1	none
O=C1CN(Cc2ccc(F)cc2)C[C@H]2[C@@H](c3ccc(Br)cc3)[C@@H](CO)N12	none (no result: T cruzi growth-1)
O=C(C[C@@H]1CC[C@H](NS(=O)(=O)c2ccc(F)cc2)[C@@H](CO)O1)NC1CCC1	none
COc1ccc(NC(=O)N(C)C[C@@H]2OCCCC[C@@H](C)Oc3ccc(NS(=O)(=O)c4ccc(C)cc4)cc3C(=O)N([C@@H](C)CO)C[C@@H]2C)cc1	none (no result: C diff growth)
O=C(c1cccc(F)c1)N1CCCCN2[C@H](C1)[C@@H](c1ccc(-c3cncnc3)cc1)[C@@H]2CO	none
COc1ccc(S(=O)(=O)Nc2ccc3c(c2)C(=O)N([C@H](C)CO)C[C@H](C)[C@H](CN(C)Cc2ccc4c(c2)OCO4)OCCCC[C@H](C)O3)cc1	T cruzi growth-1 inconclusive | T cruzi growth-2 103 | T cruzi growth-3 inconclusive | NIH3T3 tox inactive | NIH3T3 tox 2 105
O=C(C[C@H]1C=C[C@@H](NC(=O)c2ccncc2)[C@@H](CO)O1)NCCc1ccncc1	none (no result: Pf Dd2 growth, T cruzi growth-1)
COc1ccc(CNC(=O)C[C@@H]2C[C@H]3c4cc(NC(=O)C5CCC5)ccc4O[C@H]3[C@H](CO)O2)cc1	T cruzi growth-1 177 | T cruzi growth-2 inconclusive | T cruzi growth-3 inactive | NIH3T3 tox inactive | NIH3T3 tox 2 inactive
C[C@@H]1CCCCO[C@@H](CN(C)CC2CC2)[C@H](C)CN([C@@H](C)CO)C(=O)c2cc(NC(=O)Nc3ccc(F)cc3)ccc2O1	T cruzi growth-1 102.7 | T cruzi growth-2 inactive | T cruzi growth-3 inactive | NIH3T3 tox inactive | NIH3T3 tox 2 inactive
